Results filed as inconclusive are left out. The source made the active and inactive calls. Unless noted, calls follow the shape of the dose curve; as a rule, active = well fitted curve in the direction sought with a large enough effect; inconclusive = small, poorly fitted or top-dose-only effect, or another doubt; inactive = no such curve, though single readings can be large; an effect the other way counts as inactive or inconclusive.
How the values were obtained:
[1] = qHTS to identify inhibitors of the type 1 interferon - major histocompatibility complex class I in skeletal muscle: primary screen against the NCATS LOPAC collection (AID 1347405)
Method in brief: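 Luminescence from HiBiT fused to endogenous HLA-B in CRISPR-engineered human myoblasts served as the read-out. Cells received 4.0 ng/ml IFN-beta plus compound (seven concentrations, 1:4.3 steps, highest 46 uM final) for 24 hrs before lytic detection.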

[2] = qHTS for Hypoxia signaling pathway (HIF-1) antagonists against the NCATS CANVASS Library (AID 1347374)
Method in brief: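 HRE-bla ME-180 cells in medium with 0.5% dialyzed FBS received compounds (11-point series) plus CoCl2 (60 uM addition stock) for 17 hrs at 37C. Beta-lactamase activity read with CCF4 (405 nm ex, 460/530 nm em); CellTiter-Glo viability measured in same wells.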

[3] = qHTS for Hypoxia signaling pathway (HIF-1) agonists against the NCATS CANVASS Library (AID 1347375)
Method in brief: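 ME-180 HRE-bla reporter cells; 2,000/well, 0.5% dialyzed FBS; cpd added after 5 h, 17 h 37C/5% CO2; CCF4-AM 2 h RT; FRET 460/530 nm; CellTiter-Glo viability same wells, 30 min.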

[4] = 10-beta competent E. coli microbial cell viability qHTS against the NCATS CANVASS Library (AID 1347376)
Method in brief: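 E. coli 10-beta, 0.2 OD; cpds 11-pt; o/n 37C, 5% CO2; BacTiter-Glo 20 min RT; luminescence (ATP) = viable cells. Daunomycin ctrl.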

[5] = DH5-alpha competent E. coli microbial cell viability qHTS against the NCATS CANVASS Library (AID 1347377)
Method in brief: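 qHTS, 11-pt; E. coli DH5-alpha, 0.2 OD; o/n 37C/5% CO2; BacTiter-Glo, 20 min RT; luminescence.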

[6] = qHTS for H2AX Agonists against the NCATS CANVASS Library (AID 1347378)
Method in brief: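 Following overnight seeding, CHO-K1 cells are incubated with a concentration series of compound for 3 hr at 37C (final DMSO 0.76%). Cells are then lysed, detection antibodies added, and emission ratio 665/620 nm recorded after 24 hr at room temperature.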

[7] = qHTS for Inflammasome Signaling Inhibitors: IL-1-beta AlphaLISA screen against the NCATS CANVASS Library (AID 1347379)
Method in brief: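 THP-1 cells pretreated 1 hr with compound (up to 57.5 uM final), then stimulated with LPS (250 ng/mL final) and ATP (1.25 mM final). Secreted IL-1B measured by AlphaLISA after 16 hr; glyburide as positive control.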

[8] = qHTS for Antimalaria activity screened against the NCATS CANVASS Library (AID 1347380)
Method in brief: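 Dd2 strain, infected erythrocytes 2.5% Hct final / 0.3% parasitemia. 11-pt qHTS titration, 72 h, 37C, 5% O2, 5% CO2. Lysis buffer + SYBR Green, 18 h, fluorescence 485/535 nm.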

[9] = Inflammasome Signaling qHTS Counterscreen: IL-1-beta AlphaLISA counterscreen against the NCATS CANVASS Library (AID 1347381)
Method in brief: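 Cell-free interference check: compounds added to medium spiked with 4 pg purified IL-1β. Anti-IL-1β acceptor beads (6 ug/mL) with 0.6 nM biotinylated antibody added for 1 h at RT, then streptavidin donor beads (24 ug/mL) for 30 min in the dark. AlphaLISA read at 680/615 nm.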

[10] = Cytotoxicity qHTS for assessment of Hepg2 cells membrane integrity screened against the NCATS CANVASS Library (AID 1347387)
Method in brief: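 qHTS, 11-pt conc. series, 0.59 nM - 46 uM final; HepG2 2000 cells/well, overnight attachment; 5 hr compound exposure 37C/5% CO2; CytoTox-ONE, 10 min RT; fluorescence ex560/em590 = LDH from damaged membranes.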

[11] = qHTS assay for small molecule disruptors of mitochondrial membrane potential screened against the NCATS CANVASS Library (AID 1347389)
Method in brief: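 HepG2, 2,000 cells/well, attached overnight; compound 1 hr, 37C, 5% CO2; Mito-MPS dye 30 min, 37C; fluorescence 535 nm (monomer) and 590 nm (aggregate); decreased 590/535 ratio = depolarization.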

[12] = Secretion counterscreen for inhibitors of the SERCaMP assay screened against the NCATS CANVASS Library (AID 1347390)
Method in brief: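 Counterscreen identifying compounds that disrupt secretion, using SH-SY5Y cells with a constitutively secreted Gaussia luciferase reporter. A 20 h compound exposure (top 77 uM) precedes luminescent detection with coelenterazine.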

[13] = qHTS for activators of Nrf2/ARE signaling pathway screened against the NCATS CANVASS Library (AID 1347391)
Method in brief: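 Plate ARE-bla HepG2 cells at 2000/well and let them settle 5 h. Pin-transfer compounds in DMSO, incubate 16 h at 37C. Load CCF4 for 2 h at room temperature and read blue/green fluorescence.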

[14] = qHTS for activators of dead-cell proteases activity screened against the NCATS CANVASS Library (AID 1347392)
Method in brief: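 Compounds are pin-transferred onto attached HepG2 cells, giving 11 final concentrations. After 5 h at 37C, AAF-aminoluciferin reagent is added and luminescence is recorded at room temperature.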

[15] = qHTS for inhibitors of ER calcium dysfunction: SERCaMP assay screened against the NCATS CANVASS Library (AID 1347393)
Method in brief: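 Thapsigargin-induced ER calcium depletion drives GLuc-SERCaMP secretion from SH-SY5Y cells; compounds given 16 h beforehand were scored by lowered coelenterazine luminescence after 4 h challenge.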

[16] = Vero-766 cells viability qHTS against the NCATS CANVASS Library: Counterscreen for Zika virus inhibition assay (AID 1347394)
Method in brief: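 This cytotoxicity counterscreen uses African green monkey Vero 766 cells in the absence of Zika virus. Compounds are incubated with cells for 72 h, and ATP-based luminescence reports viability.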

[17] = qHTS for inhibitors of Wild type Zika virus screened against the NCATS CANVASS Library (AID 1347396)
Method in brief: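 Luminescent CellTiter Glo read-out of virus-induced cytotoxicity, 72 h post-infection, in Vero 766 cells. Compounds were tested at 11 concentrations; uninfected, vehicle-treated wells defined 100% inhibition.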

[18] = Viability qHTS for inhibitors of the SERCaMP assay screened against the NCATS CANVASS Library (AID 1347400)
Method in brief: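 SH-SY5Y SERCaMP MJH297 cells, 1000/well; 4 h settle, 37C/5% CO2; pin-transferred cpds; 48 h; CellTiter-Glo lum. Pos ctrl bortezomib 0.0001 - 4.6 uM.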

[19] = Redox Reaction Profiling qHTS: Assay Interference Panel against the NCATS CANVASS Library (AID 1347401)
Method in brief: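 Cell-free redox surrogate: 5 uM resazurin + 200 uM DTT, 50 mM HEPES pH 7.3/50 mM NaCl; cpds pinned, 11-pt qHTS; Ex525/Em598 read t0 and t=15 min, dark.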

[20] = qHTS for inhibitors of Rabies Virus screened against the NCATS CANVASS Library (AID 1347402; calls by dose curve)

Measured: outcome

COc1ccc(C(=O)N2CCCC2=O)cc1
inactive: [1]

O=C(O)c1nn(Cc2ccc(Cl)cc2Cl)c2ccccc12
inactive: [1]

NC(=O)CN1CCCC1=O
inactive: [1]

CN(C)CCc1c[nH]c2ccccc12
not listed: [1]
inactive: all other assays above

COC(=O)C1=CCCN(C)C1
inactive: [1]

From PubChem BioAssay (NCATS)
